# Bioassay records: PubChem, several laboratories
# The list is not random: actives were taken first. Their share in the collection is about 2%.
# CHT block: human CHT choline transport inhibition. hit rate 0.86% among 310,000. B-score at 10 µM. Q9GZV3. CHT-expressing cells, membrane potential dye, choline response; hits give low values;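 active = B-score over 3 SD under the library average, and starting fluorescence ratio not unusually high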;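 also: choline stimulus applied at its EC90 after an EC20 pre-addition; B-score computed on integrated fluorescence ratio after choline addition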
# EP2 mod: EP2 receptor (human) modulation; hit rate 0.83% among 260,000; AID 940; induction, % at 25 µM; EP2-expressing cells, cAMP HTRF FRET, PGE2 co-stimulation; P43116;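 active = compounds whose cAMP rise, as percent of the full-agonist control response, exceeds 60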;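 also: rat C6 glioma line stably carrying human EP2 under a CMV promoter; the protocol text gives 20 µM as final concentration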
# Target sequence (P43116 whole entry, looked up): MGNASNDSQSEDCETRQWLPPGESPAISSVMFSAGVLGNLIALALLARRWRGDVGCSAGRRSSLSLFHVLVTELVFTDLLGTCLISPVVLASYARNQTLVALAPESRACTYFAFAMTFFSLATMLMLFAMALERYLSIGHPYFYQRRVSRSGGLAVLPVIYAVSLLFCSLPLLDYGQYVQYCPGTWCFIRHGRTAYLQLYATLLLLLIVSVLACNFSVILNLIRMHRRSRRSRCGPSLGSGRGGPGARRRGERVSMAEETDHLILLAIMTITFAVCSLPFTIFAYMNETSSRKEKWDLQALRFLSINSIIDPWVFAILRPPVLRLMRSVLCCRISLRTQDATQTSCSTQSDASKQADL
# CHT PAM: human CHT allosteric activation; Q9GZV3; CHT-expressing cells, membrane potential dye, choline EC20; hits give high values; LV-AA mutant CHT in HEK293 cells; B-score at 10 µM; hit rate 0.49% among 310,000; AID 488977;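 active = initial fluorescence not abnormally high and integrated response B-score, plate-corrected, over 3 SD above library mean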
# PGE2 EP2 inh: inhibitors of human EP2 prostaglandin E2 receptor; C6 glioma cells expressing human EP2, cAMP TR-FRET; cells stimulated with saturating PGE2; inhibition, % at 25 µM; hit rate 0.52% among 260,000; P43116; AID 1422;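 active = percent inhibition above 40 after rounding to a whole number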;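 also: rat C6 glioma host cells with rolipram phosphodiesterase inhibitor present; the protocol text gives 20 µM as final concentration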
# CHT block conf: confirmation of human choline transporter CHT inhibitors; hit rate 70% among 2,400; shares compounds with CHT block; CHT activity remaining % of control (hits give low values), % at 10 µM; AID 493221; CHT-expressing cells, choline membrane potential dye; LV-to-AA substituted CHT, HEK293 cells;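 active = choline transporter activity left, mean of duplicates at 10 µM, below buffer-only control mean minus 3 SD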;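 also: depolarization triggered by choline at its EC90 following an EC20 pre-addition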
# HEK293 MPD ctr: CHT inhibitor counter-screen hit in parental HEK293 cells; membrane potential ratio readout (active if shifted either direction beyond buffer ±3SD; no single direction) at 10 µM; membrane potential dye, choline response; active = decrease or increase beyond buffer ±3SD; shares compounds with CHT block; hit rate 4% among 2,400;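 also: parental cells lack the transporter so any hit is non-specific; ratio is peak minus trough fluorescence over baseline after EC90 choline challenge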
# A number is an active result; - = inactive; . = not tested or not shown.
SMILES,CHT block,EP2 mod,CHT PAM,PGE2 EP2 inh,CHT block conf,HEK293 MPD ctr
CCOC(=O)CNC(=O)CSc1nnc2c3c4c(sc3ncn12)CC(C)CC4 (stereo unspecified),.,-,.,-,.,.
COc1ccc(-c2nc(-c3cccs3)c(-c3cccs3)[nH]2)cc1O,-7.2,-,-,-,70%,-
Cc1cccc(NC(=O)CSc2nnc3c4c(C)c(C)sc4nc(C(C)C)n23)c1,.,-,.,-,.,.
CCCS(=O)(=O)N1CCN(Cc2ccco2)CC1,-6.69,-,-,-,-,-
COc1ccc(Br)cc1C(=O)NC(=S)Nc1ccc(Cl)c(C(=O)O)c1,-,-,-,-,58%,-
CCCCCc1cc(=O)oc2c(C(CCN3CCCC3)c3ccc(N(C)C)cc3)c(OC)cc(OC)c12 (stereo unspecified),-6.27,-,-,-,-,-
O=C(NC1CCCCC1)C(c1ccc2ncccc2c1)N(Cc1cccs1)C(=O)c1cccs1 (stereo unspecified),-5.5,-,-,-,-,-
CCOCCCN(C)C1CCN(C(=O)c2oc3ccccc3c2NC(=O)c2ccc(F)cc2)CC1,-9,.,-,.,21%,-
O=C(O)CCSc1nc2ccccc2c(=O)[nH]1,-,-,-,-,.,.
COc1ccc(Cl)cc1NC(=O)C1COc2ccccc2O1 (stereo unspecified),-,-,-,-,.,.
OC(CNCC#Cc1ccccc1)c1ccccc1 (stereo unspecified),-6.84,-,-,-,52.4%,-
O=C(O)c1oc2ccccc2c1CSc1ccc(Cl)cc1,-,.,-,.,.,.
COCC(=O)NC1CCN(S(=O)(=O)c2cccc(C(C)=O)c2)CC1,-5.14,-,-,-,-,-
CCc1ccc2nc(SCC(=O)c3ccc(F)cc3)c(C#N)cc2c1,.,-,.,-,.,.
CN(C)CCN(Cc1cc2cc3c(cc2[nH]c1=O)OCCO3)C(=O)Nc1ccccc1Cl,.,-,.,-,.,.
CCOC(=O)c1ccc(NC(=S)NNC(=O)COC)cc1,-,-,-,-,.,.
O=C(CSc1nnc(-c2ccco2)n1Cc1ccco1)NCc1cccs1,-5.3,-,-,-,67%,-
Cn1c(=O)c2c(nc(SCC(=O)N3c4ccccc4CCc4ccccc43)n2C)n(C)c1=O,.,-,.,-,.,.
O=C(Nc1ccccc1)c1cccc(S(=O)(=O)NC2CCCC2)c1,-5.2,.,-,.,36%,-
Cc1ccc(C(=O)CCC(=O)NC2CCCC(C)C2C)cc1 (stereo unspecified),-5.22,.,-,.,58.3%,-
COCCCn1c(SCC(=O)Nc2sc3c(c2C#N)CCCC3)nnc1-c1ccncc1,-5.5,-,-,-,62%,-
O=C(O)c1ccc(-c2nc(-c3ccccc3)c(-c3cccs3)[nH]2)cc1,-,-,-,-,.,.
Cc1cc(C)c2cc(C=O)c(Cl)nc2c1,-6.1,-,-,-,-,-
Cc1cc(NS(=O)(=O)c2ccc(NC(=O)c3ccc(Cl)cc3Cl)cc2)no1,-9.38,.,-,.,12.5%,-
NCCCC(=O)N1c2ccccc2Sc2ccc(Cl)cc21,-,.,-,.,.,.
SMILES,CHT block,EP2 mod,CHT PAM,PGE2 EP2 inh,CHT block conf,HEK293 MPD ctr
CN(C)CC1CCCCC1OC(=O)c1ccc(Cl)cc1 (stereo unspecified),-,-,-,-,.,.
O=C(Nc1nnc(CCS(=O)(=O)c2ccc3ccccc3c2)s1)c1ccco1,.,-,.,-,.,.
O=C(NCCC1=CCCCC1)C(c1ccccc1)c1ccccc1,-,-,-,-,.,.
O=C(Nc1ccccc1Br)c1nccc2ccccc12,.,-,.,-,.,.
COc1nc(Cc2ccc(Cl)cc2)nc2ccccc12,-,-,-,-,.,.
O=C(Nc1sc2c(c1C(=O)Nc1ccc(O)cc1)CCCC2)c1ccco1,.,-,.,-,.,.
FC(F)(F)c1nnc(-c2ccccc2)nc1Sc1ccc(Cl)cc1,-,-,-,-,.,.
O=S1(=O)N=C(N(CCO)/N=C/c2ccc(Cl)cc2)c2ccccc21,-,.,-,.,.,.
O=C(Cn1nc(C(F)(F)F)cc1C1CC1)NCc1ccccc1F,-5.79,-,-,-,65.0%,-
Cc1ccccc1C(=O)NC1CCN(Cc2ccccc2)CC1,-,-,-,-,.,.
Cc1cc2cc(NS(=O)(=O)c3cn(C)nc3C)ccc2o1,.,-,.,-,.,.
COc1ccc(-c2csc3nc(C)nc(N4CCN(C(C)=O)CC4)c23)cc1OC,-,-,-,-,.,.
N#Cc1c(Cl)cccc1N1CCCC1,-7.19,-,-,-,49.1%,-
CCC(C)c1ccc(NC(=S)NC(C)C2CCCO2)cc1 (stereo unspecified),-8.32,-,-,-,47.1%,-
Cc1cc(/C=N/NC(=O)C(=O)N2CCCC2)c(C)n1-c1cccc(Br)c1,-7.39,-,-,-,58.0%,-
Cc1cccc(-c2nc3ccccc3c(=O)n2N)c1,-,.,-,.,.,.
CC(C)(C)C1CC(C(F)(F)F)n2nc(C(=O)O)cc2N1 (stereo unspecified),.,-,.,-,.,.
CCCOc1ccc(C(=O)NNC(=S)NC(=O)c2cccs2)cc1,-9.45,.,-,.,-,-
CC1CCN(c2nc3nonc3nc2Nc2ccc(F)cc2)CC1,-5.4,-,-,-,-,-
CC(/C=C1\SC(=S)N(C(C(=O)O)c2ccccc2)C1=O)=C\c1ccccc1 (stereo unspecified),-,-,-,-,45.6%,-
COCC(=O)N1CCC(Cn2nc(-c3ccc(OC)cc3)ccc2=O)CC1,.,-,.,.,.,.
CC(CCc1ccc(O)cc1)NCc1ccc(Br)cc1 (stereo unspecified),-5.14,.,-,.,-,-
CC(C)NC(=O)Cn1c(Cl)nc2ccccc21,.,-,.,-,.,.
COc1cc(/C=C/C(=O)O)ccc1O,-,-,-,-,.,.
C=CCn1c(SCC(=O)Nc2ccc(C)c(C)c2)nnc1-c1ccncc1,.,-,.,-,.,.
SMILES,CHT block,EP2 mod,CHT PAM,PGE2 EP2 inh,CHT block conf,HEK293 MPD ctr
COCCCNC(=S)N(CCO)Cc1cc2c(C)ccc(C)c2[nH]c1=O,.,-,.,-,.,.
Cc1cccc(NC(=O)c2n[nH]c([N+](=O)[O-])c2Br)c1C,-5,-,-,-,61%,-
COc1ccc(C(O)CN2CCC3(CC2)CC(O)c2cc(Cl)c(C)cc2O3)cc1 (stereo unspecified),.,-,.,-,.,.
CCCCNC(=O)c1onc(CSc2ccc(C(C)C)cc2)c1C(=O)O,-8.22,-,-,-,69.2%,-
CCn1c(COc2ccc(OC)cc2)nc2ccccc21,-5.2,-,-,-,-,-
Cc1onc(-c2ccccc2)c1C(=O)NC(=S)NNC(=O)c1ccco1,-7.24,-,-,-,59.3%,-
Cc1ccc(-c2nnn(CC(=O)N(C3CCCC3)C(C(=O)NC(C)(C)C)c3ccco3)n2)o1 (stereo unspecified),.,-,.,-,.,.
C=CCn1c(SC(C)C(C)=O)nc2c1c(=O)[nH]c(=O)n2C (stereo unspecified),.,-,.,-,.,.
COc1ccc([N+](=O)[O-])cc1NC(=O)CSCc1ccc(Br)cc1,-,-,-,-,.,.
CCCn1c(SCC(=O)c2cc(C)n(-c3ccc4c(c3)OCO4)c2C)n[nH]c1=O,-5.46,-,-,-,-,-
Nn1c(-c2ccccc2)nc2cc(Cl)ccc2c1=O,-7.24,.,-,.,-,-
